Compounds with a hit are over-represented: about 0.73% of the library has one in this group of screens.
TcdB inh: TcdB glycohydrolase inhibition | AID 652162 | inhibition, % at 9.99 µM | TcdB glycohydrolase enzymatic assay, plate reader | P18177 | 350,000 tested, 0.24% active; in the data active = inhibition above about 10%
Yp Topo-I inh: Y. pestis Topo-I inhibition via cleavage products. AID 504884. activity, % at 10 µM. Y. pestis Topo-I cleavage product accumulation, plate reader. 360,000 tested, 0.064% active; in the data active = activity above about 50%, passing the limit was not always enough
Vc quorum ag-1: inducers of Vibrio cholerae quorum light production without autoinducers; V. cholerae BH1578 lux reporter, luminescence, 6 h; activation, % at 18.7 µM; 350,000 tested, 0.16% active; AID 588436; in the data active = activation mostly above about 9.7%, no sharp cut-off
BioA inh: blocks M. tuberculosis BioA enzyme activity | inhibition, % at 9.99 µM | purified M. tuberculosis BioA enzyme, plate reader | 360,000 tested, 0.096% active; in the data active = inhibition above about 40%
DUSP3 inh: DUSP3 (human) phosphatase inhibition; 290,000 tested, 0.52% active; AID 1654; inhibition, % at 13.3 µM; recombinant VHR phosphatase, pNPP absorbance; in the data active = inhibition above about 50%
Vc quorum ag-2: quorum light induction in BH1578 reporter strain | 620 tested, under 10 active | shares compounds with Vc quorum ag-1 | activation, % at 50 µM | V. cholerae BH1578 lux reporter, luminescence, 6 h; call rule not given here
HeLa 24h tox: kills HeLa cells within 24 hours | activity change, negative = cytotoxicity, % at 35 µM | HeLa viability, CellTiter-Glo ATP luminescence | 25 tested, under 10 active | shares compounds with Vc quorum ag-1 | AID 624140;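 active = signal drop with fitted half-maximal concentration at or below twice the highest valid dose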
* = called active by the depositor; i = inactive; x = not tested or not shown; + = active, no number.

SMILES	TcdB inh	Yp Topo-I inh	Vc quorum ag-1	BioA inh	DUSP3 inh	Vc quorum ag-2	others
O=C(C[C@H]1CC[C@H]2[C@@H](COC[C@H](O)CN2C(=O)Nc2ccc(C(F)(F)F)cc2)O1)NC1Cc2ccccc2C1	1	x	x	0	x	x
COc1ccc(CN(C)Cc2cc(=O)oc3cc(C)c(C(C)C)cc23)cc1OC	0	23	0	-4	10	x
CCCCCn1c(SCC(=O)OCC)nc2cc(C(=O)N3CCC(C(N)=O)CC3)ccc2c1=O	x	-4	14	-1	25	0
COc1ccc(OCC(=O)Nc2ccccc2OC)cc1	0	2	29*	1	-1	175
CCC1Nc2ncnc(N3CCN(c4ccccc4)CC3)c2N(Cc2ccccc2)C1=O (stereo not drawn)	0	14	6	-3	x	0
COc1ccc(S(=O)(=O)N2CCCC(C(=O)NCc3ccncc3)C2)cc1 (stereo not drawn)	x	-7	32*	0	10	0
Cc1noc(C)c1COc1ccc(C(=O)NCC(c2c(F)cccc2Cl)N(C)C)cc1 (stereo not drawn)	3	1	19	3	x	0
OCCn1c(SC2CCCCC2)nc2ccccc21	x	16	17*	0	8	0
Cc1cc(Cl)ccc1OCC(=O)OCC(=O)NC1CCS(=O)(=O)C1 (stereo not drawn)	1	0	14	-1	x	0
CC(C)CCn1c(=O)[nH]c2ccccc21	1	1	0	1	12	x
CCn1c(SCC(=O)Nc2ccc(C(=O)OC)cc2)nnc1-c1cccs1	x	17	-1	-1	-9	x
COCCNc1nc2c(c(=O)n(Cc3ccc(OC)cc3)c(=O)n2C)n1C	x	2	14	0	-10	0
CC(OC(=O)Cn1cnc2c1c(=O)n(C)c(=O)n2C)C(=O)c1ccccc1 (stereo not drawn)	4	5	14	-2	x	1
CN1CC(=O)N(CC(=O)Nc2ccc3c(c2)CCC3)C1=O	8	-10	36*	-1	18	0
COc1ccc(-c2cn(CC[C@H]3CC[C@H](NC(=O)Cc4ccccn4)[C@@H](CO)O3)nn2)cc1	1	x	x	1	x	x
CCNC(=O)C[C@@H]1CC[C@H]2[C@H](COc3ccc(NC(=O)C4CCOCC4)cc3C(=O)N2C)O1	-2	x	x	1	x	x
CC(C)(C)OC(=O)NCCCCCc1nnc(SCc2cccc(F)c2)o1	1	23	-1	x	29	x
CCOCCCNC(=O)C(NC(=O)c1cnccn1)c1ccc(C)cc1 (stereo not drawn)	x	1	28*	-1	15	2
CC(=O)OCc1cc(-c2nn(C)c(=O)c3ccccc23)ccc1C	1	-1	i	x	4	x
O=C(Nc1nccs1)C(NS(=O)(=O)c1ccc(Br)s1)c1ccccc1 (stereo not drawn)	x	-9	25*	-2	5	0
Cc1ccc(-c2cc(C(=O)N3N=C(C(F)F)CC3(O)C(F)F)c3ccccc3n2)cc1C (stereo not drawn)	x	0	12	0	6	0
Cc1ccc(-c2nnc(SCC(=O)N3CCCC3)o2)cc1	x	-2	i	x	-2	x
CCNC(=O)C[C@H]1CC[C@@H]2[C@H](COc3ccc(NC(=O)c4cccc(OC)c4)cc3C(=O)N2C)O1	5	x	x	-2	x	x
COc1cc(C(N)=O)cc(Br)c1OC	x	2	25*	x	2	0
COC(=O)Cn1nc(-c2ccccc2)c2ccccc21	x	11	12	0	-5	0
SMILES	TcdB inh	Yp Topo-I inh	Vc quorum ag-1	BioA inh	DUSP3 inh	Vc quorum ag-2	others
COc1cccc(CNC(=O)C2CCCN(c3nc4ccccc4o3)C2)c1 (stereo not drawn)	3	-1	0	-1	26	x
C[C@@H]1CCCCO[C@@H](CN(C)Cc2ccc(C(F)(F)F)cc2)[C@H](C)CN([C@@H](C)CO)C(=O)c2cc(NS(C)(=O)=O)ccc2O1	x	x	x	6	x	x
Cc1ccc2c(c1)/C(=C/c1ccc(F)cc1)C(=O)N2	2	14	i	0	-20	x
O=c1c2c3c(sc2ncn1Cc1ccc(F)cc1)CCC3	x	-1	25	0	27	0
C[C@@H]1CCCCO[C@@H](CN(C)C)[C@H](C)CN([C@@H](C)CO)C(=O)c2cc(NS(=O)(=O)c3cn(C)cn3)ccc2O1	1	x	x	-1	x	x
Cc1noc(C)c1C(=O)OCC(=O)c1c[nH]c2ccccc12	x	3	12	1	18	0
CCCc1ccc2oc(C(=O)N(Cc3ccncc3)CC3CCCO3)c(C)c2c1 (stereo not drawn)	1	34	12	2	-2	0
CCn1nnnc1NCc1cccn1C	x	2	0	-1	31	x	HeLa 24h tox=-1
CN1c2ccc(-c3ccc(F)cc3)cc2[C@H]2[C@H](CCN2C(=O)c2ccc(F)cc2)[C@@H]1CO	0	x	x	x	x	x
O=C([C@H]1[C@H](CO)[C@H]2Cn3c(ccc(C4=CCCCC4)c3=O)[C@H]2N1Cc1nccs1)N1CCOCC1	0	x	x	1	x	x
CN1CCCC(C(=O)c2ccccc2)C1 (stereo not drawn)	x	6	i	-1	5	x
COC(=O)C[C@@H]1CC[C@@H](NC(=O)c2ccccc2)[C@@H](CO)O1	0	x	x	4	x	x
Cc1ccc(OCCNC(=O)c2ccc(C)o2)cc1	0	-11	59*	-1	x	105
Cc1nnc(NC(=O)c2cccc(S(=O)(=O)N3CCc4ccccc43)c2)s1	x	-2	18	-1	-6	0
C[C@@H]1CCCCO[C@@H](CN(C)CC2CCCCC2)[C@H](C)CN([C@@H](C)CO)C(=O)c2cc(NC(=O)CCC(F)(F)F)ccc2O1	x	x	x	1	x	x
O=C(c1ccc(C(=O)N2CCOCC2)nc1)N1CCOCC1	x	-3	17*	2	13	0
Cc1ccc2nc(NCCc3ccccc3)c3nncn3c2c1	-1	6	111*	-2	-10	1
Cc1ccc(S(=O)(=O)N2CCN(C(=O)c3cc(-c4cccs4)nn3-c3ccccc3)CC2)cc1	3	25	-4	-2	x	x
CCCOc1ccc(CN(C)c2ncnc(N)n2)cc1	0	12	i	-2	17	x
COc1ccc(NC(=O)Nc2ccc3c(c2)C(=O)N([C@H](C)CO)C[C@H](C)[C@@H](CN(C)C(=O)NC(C)C)OCCCC[C@H](C)O3)cc1	-2	x	x	2	x	x
O=C(Oc1ccc(=O)n(-c2ccccc2)n1)c1cccc(Cl)c1	x	-5	25*	-1	16	0
O=C(COC(=O)c1cc(Cl)ccc1Cl)NC1CCCC1	-1	0	28*	-1	-11	29
Cc1ccc(S(=O)(=O)NCCC(=O)OCC(=O)N(Cc2ccccc2)C(C)(C)C)cc1C	1	26	12	1	x	0
COc1ccc2c3c([nH]c2c1)[C@H](CO)N(C(=O)c1cccnc1)CC31CN(Cc2cccnc2)C1	0	x	x	x	x	x
COc1ccc(C2C(C(=O)Nc3ccccc3)=C(C)N=C3SCC(=O)N32)cc1 (stereo not drawn)	x	-9	x	-4	4	x
COC(=O)c1c(C(=O)OC)c(-c2ccc(OC)cc2)n2c1CS(=O)C2 (stereo not drawn)	0	12	i	17	11	x
Cc1ccc(CN(Cc2cc3cc(C)ccc3[nH]c2=O)C(=O)N2CCOCC2)cc1	x	2	17*	0	-20	7
Nc1nc2c(c(=O)[nH]1)C(c1ccccc1)C1=C(N2)c2ccccc2C1=O (stereo not drawn)	0	-10	i	-2	0	x
CC(C)NC(=O)COc1ccc(S(=O)(=O)N2CCCC2)cc1	0	-14	i	-1	-16	x

Screening data: PubChem, several laboratories
